# According to PubChem BioAssay (NCATS):
# Records with an inconclusive call do not appear. Entries that show only a call come without a potency. Values without a mark were called inactive. Active and inactive are the calls of the source. Calls come from the whole dose curve; as a rule, active = well fitted curve in the direction sought with a large enough effect; inconclusive = small, poorly fitted or top-dose-only effect, or another doubt; inactive = no such curve, though single readings can be large; an effect the other way counts as inactive or inconclusive.
# Tests used:
# [1] = biological target: Rap guanine nucleotide exchange factor 3 (Homo sapiens) (UniProt O95398); test: Confirmatory qHTS for antagonist of cAMP-regulated guanine nucleotide exchange factor 3 (EPAC1) (AID 1645880); note: nearly all actives have a fitted effect of over 55% in size; note: potency is the fitted concentration of half-maximal effect
# Chain of Rap guanine nucleotide exchange factor 3 (Homo sapiens) (O95398 whole entry, looked up): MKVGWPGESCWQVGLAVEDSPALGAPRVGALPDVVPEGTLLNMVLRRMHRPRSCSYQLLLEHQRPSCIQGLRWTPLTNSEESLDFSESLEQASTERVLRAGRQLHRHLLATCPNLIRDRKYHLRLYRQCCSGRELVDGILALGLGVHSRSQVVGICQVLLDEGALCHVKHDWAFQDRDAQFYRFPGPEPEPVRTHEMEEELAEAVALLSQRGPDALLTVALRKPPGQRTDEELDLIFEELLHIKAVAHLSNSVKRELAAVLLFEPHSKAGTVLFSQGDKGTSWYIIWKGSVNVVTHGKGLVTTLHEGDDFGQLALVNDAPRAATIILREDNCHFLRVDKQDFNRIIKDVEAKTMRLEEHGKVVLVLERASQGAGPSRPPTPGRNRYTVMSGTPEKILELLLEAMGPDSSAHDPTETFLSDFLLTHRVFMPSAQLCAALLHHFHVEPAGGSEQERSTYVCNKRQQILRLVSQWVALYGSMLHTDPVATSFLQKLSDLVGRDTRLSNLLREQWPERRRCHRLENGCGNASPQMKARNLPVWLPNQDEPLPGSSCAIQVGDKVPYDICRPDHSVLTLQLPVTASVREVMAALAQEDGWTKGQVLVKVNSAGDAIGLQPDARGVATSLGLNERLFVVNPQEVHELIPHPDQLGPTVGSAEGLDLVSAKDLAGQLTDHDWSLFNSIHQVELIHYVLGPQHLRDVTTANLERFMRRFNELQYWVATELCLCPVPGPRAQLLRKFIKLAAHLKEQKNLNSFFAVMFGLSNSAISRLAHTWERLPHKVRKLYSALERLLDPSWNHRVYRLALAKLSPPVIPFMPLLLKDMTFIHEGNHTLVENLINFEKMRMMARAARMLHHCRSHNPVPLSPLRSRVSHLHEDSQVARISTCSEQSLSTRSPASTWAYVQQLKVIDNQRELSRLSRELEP
# Outline: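 Nucleotide exchange uses 100 nM EPAC1, 250 nM RAP1B-BODIPY-GDP and 50 uM GDP, with compounds in a concentration-titration series. After 5 min at room temperature, fluorescence (480 nm ex/540 nm em) is read every 5 min for 30 min. Data are normalized to control ATA and DMSO.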
# [2] = biological target: Rap guanine nucleotide exchange factor 3 (Homo sapiens) (UniProt O95398); test: Confirmatory qHTS for agonist of cAMP-regulated guanine nucleotide exchange factor 3 (EPAC1) (AID 1645881); note: nearly all actives have a fitted effect of over 75% in size; note: potency is the fitted concentration of half-maximal effect;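 for activation: EPAC1 catalysed release of BODIPY-GDP from Rap1B seen as fluorescence loss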
# [3] = biological target: Rap guanine nucleotide exchange factor 4 (Homo sapiens) (UniProt Q8WZA2); test: Confirmatory qHTS for agonist of cAMP-regulated guanine nucleotide exchange factor 4 (EPAC2) (AID 1645884);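 note: nucleotide exchange releases bodipy-GDP from Rap1 and this lowers its fluorescence; nearly all actives have a fitted effect of over 65% in size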; note: potency is the fitted concentration of half-maximal effect
# Chain of Rap guanine nucleotide exchange factor 4 (Homo sapiens) (Q8WZA2 whole entry, looked up): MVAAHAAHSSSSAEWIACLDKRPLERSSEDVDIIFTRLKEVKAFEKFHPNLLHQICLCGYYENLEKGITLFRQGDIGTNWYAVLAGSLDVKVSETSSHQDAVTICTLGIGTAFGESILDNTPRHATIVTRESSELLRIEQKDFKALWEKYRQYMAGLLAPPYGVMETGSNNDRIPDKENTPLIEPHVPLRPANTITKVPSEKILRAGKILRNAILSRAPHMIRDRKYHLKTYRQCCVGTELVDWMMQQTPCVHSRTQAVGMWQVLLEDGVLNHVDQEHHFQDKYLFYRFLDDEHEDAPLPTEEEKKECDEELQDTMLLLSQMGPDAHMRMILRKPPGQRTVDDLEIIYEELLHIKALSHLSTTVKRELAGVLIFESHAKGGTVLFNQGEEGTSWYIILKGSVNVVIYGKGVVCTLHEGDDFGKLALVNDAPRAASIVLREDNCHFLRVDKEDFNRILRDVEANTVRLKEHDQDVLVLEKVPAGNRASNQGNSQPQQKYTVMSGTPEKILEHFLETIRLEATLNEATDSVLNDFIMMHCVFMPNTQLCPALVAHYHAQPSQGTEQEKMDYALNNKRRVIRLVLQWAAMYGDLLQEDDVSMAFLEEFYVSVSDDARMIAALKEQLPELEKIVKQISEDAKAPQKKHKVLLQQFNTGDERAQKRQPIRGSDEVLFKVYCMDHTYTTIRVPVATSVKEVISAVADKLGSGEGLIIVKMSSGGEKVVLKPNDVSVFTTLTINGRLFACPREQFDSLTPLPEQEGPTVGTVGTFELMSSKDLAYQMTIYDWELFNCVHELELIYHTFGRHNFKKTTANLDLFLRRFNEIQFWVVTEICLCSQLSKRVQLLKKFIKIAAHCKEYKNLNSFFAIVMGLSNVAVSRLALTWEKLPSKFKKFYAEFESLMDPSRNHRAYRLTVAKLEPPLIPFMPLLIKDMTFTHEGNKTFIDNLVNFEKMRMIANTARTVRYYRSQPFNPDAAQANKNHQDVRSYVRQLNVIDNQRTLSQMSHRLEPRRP
# [4] = biological target: Rap guanine nucleotide exchange factor 4 (Homo sapiens) (UniProt Q8WZA2); test: Confirmatory qHTS for antagonist of cAMP-regulated guanine nucleotide exchange factor 4 (EPAC2) (AID 1645885); note: nearly all actives have a fitted effect of over 25% in size; note: potency is the fitted concentration of half-maximal effect
# [5] = biological target: Rap guanine nucleotide exchange factor 3 (Homo sapiens) (UniProt O95398); test: Counterscreen qHTS for antagonist of cAMP-regulated guanine nucleotide exchange factor 3 (EPAC1) (AID 1645888);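 note: fluorescence loss as bound BODIPY-GDP is released from Rap1B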
# Outline: (§1)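 Rap1B-BODIPY-GDP 250 nM + GDP 50 uM; cpds 7-pt, final 9.74 nM–152 uM (activator mode) or from 7.32 nM upwards (inhibitor mode); RT; FI 480/540 nm at 5 and 30 min, then ± cAMP, reread.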
# [6] = biological target: Rap guanine nucleotide exchange factor 3 (Homo sapiens) (UniProt O95398); test: Counterscreen qHTS for agonist of cAMP-regulated guanine nucleotide exchange factor 3 (EPAC1) (AID 1645889); note: nearly all actives have a fitted effect of over 40% in size; note: potency is the fitted concentration of half-maximal effect
# Outline: as §1
SMILES,Potency [1],Potency [2],Potency [3],Potency [4],Potency [5],Potency [6],activation [3],"activity change, negative = inhibition [5]",activation [6],outcome [4]
O=c1c2sccc2nc(SCc2cc(=O)n3cc(Cl)ccc3n2)n1Cc1ccccn1,inactive,inactive,inactive,inactive,inactive,inactive,–,–,–,–
COCCCn1c(=O)/c(=C\c2ccc(OC(F)F)c(OC)c2)s/c1=C(/C#N)C(N)=O,inactive,inactive,inactive,inactive,inactive,inactive,–,–,–,–
O=C(NCc1ccncc1)C1Cc2c(-c3ccccc3Oc3ccccc3)ccnc2O1 (stereo not drawn),inactive,inactive,inactive,inactive,inactive,inactive,–,–,–,–
CCOC(=O)C1=CCN(S(=O)(=O)c2ccc(C)cc2)C1c1cccs1 (stereo not drawn),inactive,inactive,–,inactive,–,–,"5.63% [at 17.1 µM, percent relative to cAMP agonist control]",6.49% [at 30.8 µM],22.8% [at 30.8 µM],–
CCOc1cc(/C=N/NC(=O)c2ccc3c(c2)OCCO3)cc(Br)c1O,30.1 µM (active),inactive,inactive,inactive,inactive,inactive,–,–,–,–
c1ccc(-n2nnnc2-n2ccnc2)cc1,inactive,inactive,inactive,inactive,inactive,inactive,–,–,–,–
COC(=O)c1ccccc1NC(=O)CN1C(=O)COc2ccc(Cl)cc21,inactive,inactive,inactive,inactive,inactive,inactive,–,–,–,–
COc1ccc(NC(=O)c2ccc(NC3=NC4CS(=O)(=O)CC4S3)cc2)cc1 (stereo not drawn),inactive,inactive,–,inactive,–,–,"1.91% [at 17.1 µM, percent relative to cAMP agonist control]",-1.99% [at 30.8 µM],0.693% [at 30.8 µM],–
C=CCc1c(C)c(C#N)c2nc3ccccc3n2c1N1CCCCC1,inactive,inactive,inactive,inactive,inactive,inactive,–,–,–,–
Cc1ccc(NC(=O)CSc2ncn[nH]2)cc1C,inactive,inactive,inactive,inactive,inactive,inactive,–,–,–,–
COC(=O)c1c(SC)nc2ccccc2c1OCc1cc(C)ccc1C,inactive,inactive,inactive,inactive,inactive,inactive,–,–,–,–
O=c1[nH]c2cc3c(cc2cc1CN(Cc1ccccc1)Cc1nnnn1Cc1ccco1)OCCO3,42.6 µM (active),inactive,inactive,inactive,inactive,inactive,–,–,–,–
CCc1nc2c(OCc3ccc(C#N)cc3)cccn2c1N(C)C(=O)c1ccc(C)cc1,inactive,inactive,inactive,19 µM (active),inactive,inactive,–,–,–,–
COc1cccc(-n2nnc3c(=O)n(C/C=C/c4ccccc4)cnc32)c1,inactive,inactive,–,inactive,–,–,"6.54% [at 17.1 µM, percent relative to cAMP agonist control]",2.95% [at 30.8 µM],17.3% [at 30.8 µM],–
CCOC(=O)C1=C(C)OC(N)=C(C#N)C1c1ccc(OC)c(CSc2ccccn2)c1 (stereo not drawn),inactive,inactive,–,inactive,–,–,"7.18% [at 17.1 µM, percent relative to cAMP agonist control]",-6.88% [at 30.8 µM],28.3% [at 30.8 µM],–
Cc1nnnn1-c1ccc(CC(=O)O)cc1,inactive,inactive,–,inactive,–,–,"-2.24% [at 17.1 µM, percent relative to cAMP agonist control]",-6.83% [at 30.8 µM],-1.16% [at 30.8 µM],–
COc1ccccc1OCC(=O)Nc1cccc(S(=O)(=O)NC2=NCCCCC2)c1,inactive,inactive,inactive,inactive,inactive,inactive,–,–,–,–
COC(=O)C(CC(=O)c1ccc(C)cc1)n1cccn1 (stereo not drawn),inactive,inactive,inactive,inactive,inactive,inactive,–,–,–,–
O=S(=O)(NCc1ccccc1)c1ccc(S(=O)(=O)N(Cc2cccs2)CC2CCCO2)cc1 (stereo not drawn),inactive,inactive,inactive,inactive,inactive,inactive,–,–,–,–
CCN(CC)c1ccc2cc(-c3nnc(-c4ccccc4)o3)c(=O)oc2c1,inactive,15.8 µM (active),15.8 µM (active),4.26 µM (active),inactive,15.8 µM (active),–,–,–,–
CCCCN1C(=O)/C(=C/C=C2\Oc3ccccc3N2CC)SC1=S,inactive,112 µM (active),100 µM (active),inactive,inactive,1.78 µM (active),–,–,–,–
COC(=O)CC1(C(=O)OC)Oc2ccc(Br)cc2C(=O)N1c1cc(Cl)cc(Cl)c1 (stereo not drawn),inactive,inactive,–,2.13 µM (active),–,0.0282 µM (active),"5.41% [at 17.1 µM, percent relative to cAMP agonist control]",-4.58% [at 30.8 µM],–,–

SMILES,Potency [1],Potency [2],Potency [3],Potency [4],Potency [5],Potency [6],activation [3],"activity change, negative = inhibition [5]",activation [6],outcome [4]
CCC(C(=O)NCc1ccc(OC)c(OC)c1)n1nc(C)c2c(C)n(-c3ccc(C)cc3)nc2c1=O (stereo not drawn),inactive,inactive,inactive,–,inactive,inactive,–,–,–,inactive [at 12.7 µM]
COc1ccccc1/C=C/C=C1\Oc2c(ccc(O)c2CN(C)C)C1=O,inactive,89.1 µM (active),112 µM (active),inactive,inactive,63.1 µM (active),–,–,–,–
CC(=O)Nc1ccc(Nc2nc3ccccc3nc2NS(=O)(=O)c2ccc(Cl)c([N+](=O)[O-])c2)cc1,50.1 µM (active),inactive,–,inactive,–,–,"-3.97% [at 17.1 µM, percent relative to cAMP agonist control]",-36.3% [at 30.8 µM],21.8% [at 30.8 µM],–
COc1cc(OC)c(CNC2CCCCCC2)cc1Br,inactive,inactive,inactive,inactive,inactive,inactive,–,–,–,–
CN1C(=O)C2(C(C#N)=C(N)N(c3cc(Cl)cc(Cl)c3)C3=C2C(=O)CC(C)(C)C3)c2ccccc21 (stereo not drawn),inactive,inactive,inactive,inactive,inactive,inactive,–,–,–,–
CC1(Cc2ccc(Cl)cc2)C(=O)Nc2ccc(-c3cccnc3)cc21 (stereo not drawn),inactive,inactive,inactive,inactive,inactive,inactive,–,–,–,–
O=C(CCNC(=O)c1ccc(Br)cc1)Nc1ccccc1N1CCOCC1,inactive,inactive,inactive,inactive,inactive,inactive,–,–,–,–
O=C(O)CN1C(=O)/C(=C\c2ccccc2OCc2ccc(Cl)cc2Cl)SC1=S,44.7 µM (active),inactive,–,inactive,–,–,"-0.613% [at 17.1 µM, percent relative to cAMP agonist control]",-18.8% [at 30.8 µM],3.68% [at 30.8 µM],–
Cc1ccc(S(=O)(=O)N2C(c3ccc(Cl)c(Cl)c3)CC=C(C(=O)O)C2c2ccc(Cl)cc2)cc1 (stereo not drawn),84.9 µM (active),inactive,inactive,inactive,inactive,inactive,–,–,–,–
O=C1C(Cl)=C(N2CCC(C(=O)O)CC2)C(=O)c2ccccc21,inactive,inactive,inactive,inactive,inactive,15.8 µM (active),–,–,–,–
CCCC(=O)N1c2nc(C(C)C)nn2C2(CCCCC2)[C@@H]2CCCC[C@@H]21,inactive,inactive,inactive,inactive,inactive,inactive,–,–,–,–
COc1cc(SC)ccc1C(=O)N(Cc1ccccc1)c1ccccc1,inactive,inactive,inactive,23.9 µM (active),inactive,inactive,–,–,–,–
CCCCC(CC)Cn1c(Oc2ccccc2)nc2c1c(=O)n(C)c(=O)n2C (stereo not drawn),inactive,inactive,inactive,inactive,inactive,inactive,–,–,–,–
COc1cc(/C=C2/C(=O)NN(c3ccc(C)c(Cl)c3)C2=O)cc([N+](=O)[O-])c1O,8.49 µM (active),inactive,inactive,inactive,inactive,inactive,–,–,–,–
C/C(=N\NC(=O)c1cc(-c2cccc([N+](=O)[O-])c2)n[nH]1)c1ccccc1O,26.9 µM (active),inactive,inactive,inactive,inactive,inactive,–,–,–,–
Cc1csc(SCC(=O)NC23CC4CC(CC(C4)C2)C3)n1,inactive,inactive,–,inactive,–,–,"1.39% [at 17.1 µM, percent relative to cAMP agonist control]",-23.6% [at 30.8 µM],22.6% [at 30.8 µM],–
C=CCCCN(Cc1ccccc1)S(=O)(=O)c1ccccc1Br,inactive,inactive,–,inactive,–,–,"1.87% [at 17.1 µM, percent relative to cAMP agonist control]",-1.46% [at 30.8 µM],12.4% [at 30.8 µM],–
C[C@@H](c1ccccc1)N1Cc2ccccc2Oc2cc(Br)ccc2S1(=O)=O,inactive,inactive,inactive,2.69 µM (active),inactive,inactive,–,–,–,–
CCCCSc1nc2c(c(=O)n1CC)SC(C)C2 (stereo not drawn),inactive,inactive,–,inactive,–,–,"-4.2% [at 17.1 µM, percent relative to cAMP agonist control]",2.79% [at 30.8 µM],5.23% [at 30.8 µM],–
COc1cc(OC)nc(Oc2cccc(Cl)c2C)n1,inactive,inactive,inactive,inactive,inactive,inactive,–,–,–,–
CCOC(=O)c1c(CC(C)C)csc1N,inactive,inactive,inactive,inactive,inactive,inactive,–,–,–,–
